Laboratory results reported in the supplement of paper PMC10849652.
The full data set covers some 7,900 targets. This sample favours those with a hit. About 0.6% of all pairs of compound and target were hits.

Tests used:
Assay in all cases: log2 fold change, soluble protein after heating vs DMSO (PISA); higher = thermal stabilisation; K562 cells, 10 uM, 30 min; active = over 0.2 and 3.5 SD of the protein, either way, in both replicates (recomputed)
bafetinib = compound: Cc1ccc(NC(=O)c2ccc(CN3CC[C@H](N(C)C)C3)c(C(F)(F)F)c2)cc1Nc1nccc(-c2cncnc2)n1 [bafetinib]
In short: (§1)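 K562 cells at 2×10^6 cells/mL were exposed to 10 μM compound for 30 min, then aliquots were heated for 3 min across 48°C-58°C, pooled, and extracted in PBS containing 0.5% NP-40 at 4°C. The supernatant after 21,000xg for 90 min was taken as soluble protein and measured by TMTpro 16plex LC-MS/MS with channel sums equalised. Thermal stability is reported relative to control samples, with values from duplicates. Fold changes are given on a log2 scale.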

[1] = compound: Cc1cccc(CC(=O)N2CCc3c2ccc(-c2cn(C)c4ncnc(N)c24)c3F)n1
In short: as §1

nilotinib = compound: Cc1cn(-c2cc(NC(=O)c3ccc(C)c(Nc4nccc(-c5cccnc5)n4)c3)cc(C(F)(F)F)c2)cn1 [nilotinib]
In short: as §1

[2] = compound: Cc1nc(Nc2n[nH]c3c2CN(C(=O)N[C@H](CN(C)C)c2ccccc2)C3(C)C)c2sccc2n1
In short: as §1

dasatinib = compound: Cc1nc(Nc2ncc(C(=O)Nc3c(C)cccc3Cl)s2)cc(N2CCN(CCO)CC2)n1 [dasatinib]
In short: as §1

[3] = compound: Cc1ncc(-c2ccnc(Nc3ccc(S(C)(=O)=O)cc3)n2)n1C(C)C
In short: as §1

[4] = compound: Cn1cc(-c2ccc3c(c2)CCN3C(=O)Cc2cccc(C(F)(F)F)c2)c2c(N)ncnc21
In short: as §1

[5] = compound: Cn1cc(-c2ccc3nnc(C(F)(F)c4ccc5ncccc5c4)n3n2)cn1
In short: as §1

tipifarnib = compound: Cn1cncc1[C@@](N)(c1ccc(Cl)cc1)c1ccc2c(c1)c(-c1cccc(Cl)c1)cc(=O)n2C [tipifarnib]
In short: as §1

mubritinib = compound: FC(F)(F)c1ccc(/C=C/c2nc(COc3ccc(CCCCn4ccnn4)cc3)co2)cc1 [mubritinib]
In short: as §1

[6] = compound: NC(=O)Nc1cc(-c2cccc(F)c2)sc1C(=O)N[C@H]1CCCNC1
In short: as §1

[7] = compound: NC(=O)c1cnc(N[C@@H]2CCCC[C@@H]2N)nc1Nc1cccc(-n2nccn2)c1
In short: as §1

[8] = compound: NC1(c2ccc(-c3nc4ccn5c(=O)[nH]nc5c4cc3-c3ccccc3)cc2)CCC1
In short: as §1

[9] = compound: NCC(=O)Nc1ccc(-n2nc(C(F)(F)F)cc2-c2ccc3c(ccc4ccccc43)c2)cc1
In short: as §1

entinostat = compound: Nc1ccccc1NC(=O)c1ccc(CNC(=O)OCc2cccnc2)cc1 [entinostat]
In short: as §1

vorinostat = compound: O=C(CCCCCCC(=O)Nc1ccccc1)NO [vorinostat]
In short: as §1

citarinostat = compound: O=C(CCCCCCNC(=O)c1cnc(N(c2ccccc2)c2ccccc2Cl)nc1)NO [citarinostat]
In short: as §1

silmitasertib = compound: O=C(O)c1ccc2c(c1)nc(Nc1cccc(Cl)c1)c1ccncc12 [silmitasertib]
In short: as §1

[10] = compound: O=C1NC(=O)C(c2cnc3ccccn23)=C1c1cn2c3c(cc(F)cc13)CN(C(=O)N1CCCCC1)CC2
In short: as §1

[11] = compound: c1cc(OCCN2CCCCC2)cc(-c2n[nH]c3ccc(-c4nnc[nH]4)cc23)c1
In short: as §1

Measured: log2 fold change

WAPL isoform 3 (UniProt Q7Z5K2)
Chain of UniProt Q7Z5K2 (Q7Z5K2 whole entry, looked up): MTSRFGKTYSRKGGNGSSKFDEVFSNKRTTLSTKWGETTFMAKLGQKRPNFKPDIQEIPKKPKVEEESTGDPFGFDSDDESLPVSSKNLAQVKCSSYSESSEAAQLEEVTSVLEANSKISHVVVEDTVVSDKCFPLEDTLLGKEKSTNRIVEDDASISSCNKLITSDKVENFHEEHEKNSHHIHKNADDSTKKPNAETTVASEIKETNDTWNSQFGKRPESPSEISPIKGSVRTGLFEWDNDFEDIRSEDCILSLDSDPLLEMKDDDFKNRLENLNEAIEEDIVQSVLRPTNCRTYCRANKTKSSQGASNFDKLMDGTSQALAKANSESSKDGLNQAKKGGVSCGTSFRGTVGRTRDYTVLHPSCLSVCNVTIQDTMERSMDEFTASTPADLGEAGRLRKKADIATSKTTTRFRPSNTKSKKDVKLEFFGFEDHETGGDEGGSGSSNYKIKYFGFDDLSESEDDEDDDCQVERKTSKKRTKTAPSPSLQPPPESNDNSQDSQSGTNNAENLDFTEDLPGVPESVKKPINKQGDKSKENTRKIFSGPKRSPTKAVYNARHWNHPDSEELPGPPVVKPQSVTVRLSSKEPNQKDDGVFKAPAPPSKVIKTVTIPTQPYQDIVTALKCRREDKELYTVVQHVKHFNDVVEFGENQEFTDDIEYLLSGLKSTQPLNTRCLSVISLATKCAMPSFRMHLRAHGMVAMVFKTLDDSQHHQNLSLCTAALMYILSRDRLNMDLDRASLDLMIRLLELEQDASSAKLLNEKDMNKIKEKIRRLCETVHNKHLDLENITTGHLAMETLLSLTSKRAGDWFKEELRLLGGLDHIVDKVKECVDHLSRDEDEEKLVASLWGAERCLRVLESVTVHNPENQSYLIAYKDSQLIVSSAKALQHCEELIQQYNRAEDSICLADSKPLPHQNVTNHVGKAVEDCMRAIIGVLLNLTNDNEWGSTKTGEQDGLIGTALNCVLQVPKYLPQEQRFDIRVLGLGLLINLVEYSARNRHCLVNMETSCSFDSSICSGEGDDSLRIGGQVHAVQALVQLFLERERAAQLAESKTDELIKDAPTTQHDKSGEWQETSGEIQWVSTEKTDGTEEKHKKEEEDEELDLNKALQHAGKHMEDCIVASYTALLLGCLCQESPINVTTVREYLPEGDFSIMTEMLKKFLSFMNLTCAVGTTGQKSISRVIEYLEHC
active: [8] -0.423
inactive: bafetinib 0 | [1] -0.044 | nilotinib -0.011 | [2] 0.01 | dasatinib -0.081 | [3] -0.03 | [4] 0.04 | [5] 0.096 | tipifarnib -0.218 | mubritinib 0.156 | [6] -0.009 | [7] -0.033 | [9] -0.066 | entinostat 0.01 | vorinostat 0.082 | citarinostat 0.198 | silmitasertib 0.067 | [10] -0.148 | [11] 0.078

TNFAIP8 isoform 4 (UniProt O95379)
Chain of UniProt O95379 (O95379 whole entry, looked up): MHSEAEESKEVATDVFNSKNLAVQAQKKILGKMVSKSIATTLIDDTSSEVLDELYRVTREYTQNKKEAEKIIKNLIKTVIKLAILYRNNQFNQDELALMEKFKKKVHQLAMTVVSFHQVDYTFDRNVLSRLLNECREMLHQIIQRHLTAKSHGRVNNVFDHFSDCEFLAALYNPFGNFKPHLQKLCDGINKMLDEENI
active: vorinostat 0.207
inactive: bafetinib -0.079 | [1] 0.014 | nilotinib -0.045 | [2] -0.095 | dasatinib -0.109 | [3] 0.007 | [4] 0.047 | [5] 0.005 | tipifarnib -0.023 | mubritinib 0.031 | [6] -0.032 | [7] -0.091 | [8] -0.061 | [9] 0.029 | entinostat 0.018 | citarinostat 0.012 | silmitasertib 0.147 | [10] -0.073 | [11] 0.087

TOP2A isoform 4 (UniProt P11388)
inactive: bafetinib 0.308 | [1] 0.092 | nilotinib -0.119 | [2] 0.033 | dasatinib 0.102 | [3] -0.11 | [4] -0.29 | [5] -0.324 | tipifarnib 0.104 | mubritinib -0.292 | [6] 0.159 | [7] 0.058 | [8] 0.307 | [9] 0.19 | entinostat -0.042 | vorinostat 0.034 | citarinostat -0.112 | silmitasertib 0.255 | [10] 0.296 | [11] -0.205

VPS8 (UniProt Q8N3P4)
Chain of UniProt Q8N3P4 (Q8N3P4 whole entry, looked up): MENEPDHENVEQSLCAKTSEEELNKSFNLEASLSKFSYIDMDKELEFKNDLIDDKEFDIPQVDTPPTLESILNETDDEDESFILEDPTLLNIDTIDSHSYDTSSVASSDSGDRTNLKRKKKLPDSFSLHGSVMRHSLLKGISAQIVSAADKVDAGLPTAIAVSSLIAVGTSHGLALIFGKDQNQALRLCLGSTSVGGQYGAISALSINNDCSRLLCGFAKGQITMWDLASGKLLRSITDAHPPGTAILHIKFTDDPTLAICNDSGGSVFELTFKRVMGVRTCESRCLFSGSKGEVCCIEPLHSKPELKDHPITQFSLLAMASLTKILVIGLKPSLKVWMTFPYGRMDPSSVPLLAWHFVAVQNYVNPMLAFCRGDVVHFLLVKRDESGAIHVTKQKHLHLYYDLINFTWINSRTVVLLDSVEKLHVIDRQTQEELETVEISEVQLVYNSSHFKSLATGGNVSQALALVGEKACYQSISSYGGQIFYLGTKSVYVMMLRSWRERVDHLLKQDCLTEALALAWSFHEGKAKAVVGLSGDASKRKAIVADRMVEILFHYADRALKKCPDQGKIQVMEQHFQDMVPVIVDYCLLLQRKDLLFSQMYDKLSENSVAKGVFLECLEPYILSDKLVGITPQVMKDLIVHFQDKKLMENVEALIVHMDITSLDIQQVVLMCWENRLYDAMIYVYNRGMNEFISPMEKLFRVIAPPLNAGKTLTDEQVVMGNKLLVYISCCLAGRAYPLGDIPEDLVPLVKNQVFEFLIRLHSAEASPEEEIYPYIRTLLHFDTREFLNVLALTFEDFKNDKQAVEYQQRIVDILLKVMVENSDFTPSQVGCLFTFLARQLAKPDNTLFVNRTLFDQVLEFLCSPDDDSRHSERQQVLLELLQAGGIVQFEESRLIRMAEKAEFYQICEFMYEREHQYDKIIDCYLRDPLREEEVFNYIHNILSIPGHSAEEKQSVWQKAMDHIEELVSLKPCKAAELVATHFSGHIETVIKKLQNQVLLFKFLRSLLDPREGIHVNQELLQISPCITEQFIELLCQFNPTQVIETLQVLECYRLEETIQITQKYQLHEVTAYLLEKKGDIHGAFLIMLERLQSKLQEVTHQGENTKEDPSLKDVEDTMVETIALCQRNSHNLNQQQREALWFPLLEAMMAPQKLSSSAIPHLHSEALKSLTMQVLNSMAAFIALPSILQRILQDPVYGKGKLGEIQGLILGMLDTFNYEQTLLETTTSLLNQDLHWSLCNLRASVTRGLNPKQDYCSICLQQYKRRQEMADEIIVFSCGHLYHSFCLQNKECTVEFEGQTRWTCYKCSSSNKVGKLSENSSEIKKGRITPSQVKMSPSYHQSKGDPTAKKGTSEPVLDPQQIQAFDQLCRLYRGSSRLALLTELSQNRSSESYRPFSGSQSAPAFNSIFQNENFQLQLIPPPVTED
inactive: bafetinib 0.073 | [1] 0.043 | nilotinib -0.162 | [2] -0.018 | dasatinib -0.107 | [3] 0.035 | [4] -0.018 | [5] -0.083 | tipifarnib -0.078 | mubritinib 0.043 | [6] -0.035 | [7] -0.125 | [8] -0.15 | [9] -0.088 | entinostat 0.077 | vorinostat 0.158 | citarinostat -0.004 | silmitasertib 0.078 | [10] -0.006 | [11] -0.012

TMEM208 (UniProt Q9BTX3)
Chain of UniProt Q9BTX3 (Q9BTX3 whole entry, looked up): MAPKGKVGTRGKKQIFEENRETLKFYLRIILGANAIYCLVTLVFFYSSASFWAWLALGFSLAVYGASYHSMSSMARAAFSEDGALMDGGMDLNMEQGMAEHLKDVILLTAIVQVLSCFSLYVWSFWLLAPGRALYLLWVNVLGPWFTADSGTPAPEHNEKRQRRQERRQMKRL
inactive: bafetinib -0.131 | [1] 0.097 | nilotinib -0.101 | [2] 0.092 | dasatinib -0.19 | [3] 0.185 | [4] -0.024 | [5] 0.01 | tipifarnib -0.223 | mubritinib 0.062 | [6] 0.038 | [7] -0.133 | [8] -0.28 | [9] -0.181 | entinostat -0.01 | vorinostat 0.187 | citarinostat 0.036 | silmitasertib 0.048 | [10] 0.02 | [11] -0.09

UFD1 isoform 1 (UniProt Q92890)
Chain of UniProt Q92890 (Q92890 whole entry, looked up): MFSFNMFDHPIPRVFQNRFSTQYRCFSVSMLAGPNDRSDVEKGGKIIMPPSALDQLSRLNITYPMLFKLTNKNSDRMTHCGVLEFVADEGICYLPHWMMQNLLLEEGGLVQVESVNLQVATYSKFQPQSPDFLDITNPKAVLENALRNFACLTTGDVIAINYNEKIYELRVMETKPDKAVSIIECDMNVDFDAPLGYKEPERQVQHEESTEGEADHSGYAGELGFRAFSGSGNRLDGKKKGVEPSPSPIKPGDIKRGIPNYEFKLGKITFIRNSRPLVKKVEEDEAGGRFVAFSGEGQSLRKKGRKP
inactive: bafetinib -0.007 | [1] 0.01 | nilotinib 0.025 | [2] -0.019 | dasatinib 0.031 | [3] -0.003 | [4] 0.006 | [5] 0.002 | tipifarnib -0.046 | mubritinib 0.041 | [6] -0.001 | [7] -0.015 | [8] -0.03 | [9] -0.001 | entinostat 0.01 | vorinostat 0.003 | citarinostat 0.061 | silmitasertib -0.014 | [10] 0.014 | [11] 0.034

TXN2 (UniProt Q99757)
Chain of UniProt Q99757 (Q99757 whole entry, looked up): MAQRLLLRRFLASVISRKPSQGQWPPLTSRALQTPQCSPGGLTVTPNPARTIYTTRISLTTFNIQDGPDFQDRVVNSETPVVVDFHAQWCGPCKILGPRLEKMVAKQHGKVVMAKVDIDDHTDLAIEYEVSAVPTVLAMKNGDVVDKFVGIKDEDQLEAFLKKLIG
inactive: bafetinib -0.105 | [1] -0.104 | nilotinib 0.034 | [2] -0.005 | dasatinib 0.083 | [3] -0.048 | [4] 0.227 | [5] 0.013 | tipifarnib 0.059 | mubritinib 0.009 | [6] -0.039 | [7] -0.009 | [8] 0.088 | [9] 0.049 | entinostat 0.023 | vorinostat -0.072 | citarinostat 0.054 | silmitasertib -0.072 | [10] -0.09 | [11] -0.036

VRK2 (UniProt Q86Y07)
Chain of UniProt Q86Y07 (Q86Y07 whole entry, looked up): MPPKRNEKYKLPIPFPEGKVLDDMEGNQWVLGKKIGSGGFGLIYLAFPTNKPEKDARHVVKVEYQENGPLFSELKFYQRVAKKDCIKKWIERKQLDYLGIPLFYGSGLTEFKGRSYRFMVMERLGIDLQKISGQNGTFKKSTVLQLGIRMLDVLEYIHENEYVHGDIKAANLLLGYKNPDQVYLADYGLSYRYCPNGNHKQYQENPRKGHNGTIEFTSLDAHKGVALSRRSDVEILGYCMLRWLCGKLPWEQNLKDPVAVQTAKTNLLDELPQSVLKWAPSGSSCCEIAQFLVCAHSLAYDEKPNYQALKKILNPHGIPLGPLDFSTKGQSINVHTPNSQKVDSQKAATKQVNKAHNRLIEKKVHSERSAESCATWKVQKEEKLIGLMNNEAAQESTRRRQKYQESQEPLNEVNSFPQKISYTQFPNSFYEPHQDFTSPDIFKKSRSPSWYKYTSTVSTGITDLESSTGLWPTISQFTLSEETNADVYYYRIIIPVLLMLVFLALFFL
inactive: bafetinib 0.033 | [1] 0.081 | nilotinib -0.062 | dasatinib 0.011 | [3] 0.033 | [4] 0.129 | [5] -0.066 | tipifarnib -0.057 | mubritinib 0.006 | [6] 0.023 | [7] 0.04 | [8] -0.111 | [9] -0.025 | entinostat 0.032 | vorinostat 0.02 | citarinostat 0.008 | silmitasertib 0 | [10] 0.06 | [11] 0.001
active: [2] 0.414
